For six compounds, growth inhibition results are on record in PubChem BioAssay (NCI).

The panel holds about 79,000 compounds, 15% with a hit somewhere; the sample as a whole holds those more often. A number with no mark means an inactive call. The source made the active and inactive calls. No stated cut-off is given here; in the data, active means growth inhibition above about 70%; inactive means the rest.

Test [1] in a line: NCI Yeast Anticancer Drug Screen. Data for the rad50 strain (AID 155).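 Further: 0% = growth of vehicle-only cultures of the same strain.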 As to conditions: S. cerevisiae rad50 strain growth inhibition, stronger effect = higher value. In outline:
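Compounds were tested on a yeast strain with an engineered DNA damage repair alteration; the reported value is growth inhibition normalised to vehicle treatment.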

Test [2] in a line: NCI Yeast Anticancer Drug Screen. Data for the mec2-1 strain (AID 157). The settings on record: S. cerevisiae mec2-1 strain, stronger effect = higher value. In short, it runs like this:
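Readout is yeast growth inhibition, normalised to vehicle-treated controls, in the mec2-1 strain exposed to compound.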

Test [3] is described as follows: NCI Yeast Anticancer Drug Screen. Data for the sgs1 mgt1 strain (AID 161).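 Further: 0% = growth of cultures given vehicle only.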 The settings on record: S. cerevisiae sgs1 mgt1 strain, stronger effect = higher value. In outline:
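Percent growth inhibition was derived by comparing compound-exposed mutant yeast with vehicle-exposed cultures. The strain carries alterations in DNA damage repair.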

Test [4] is described as follows: NCI Yeast Anticancer Drug Screen. Data for the cln2 rad14 strain (AID 165).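 Further: 0% = growth equal to vehicle treated cultures.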 The settings on record: S. cerevisiae cln2 rad14 strain, stronger effect = higher value. In outline:
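Relative to vehicle controls, growth inhibition of compound-treated cln2 rad14 yeast was recorded.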

The nature of test [5]: NCI Yeast Anticancer Drug Screen. Data for the bub3 strain (AID 167). As to conditions: S. cerevisiae bub3 mutant strain, stronger effect = higher value. In outline:
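Growth of a checkpoint-deficient yeast mutant is measured after compound exposure. Values represent inhibition relative to vehicle.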

A short description of test [6]: NCI Yeast Anticancer Drug Screen. Data for the mlh1 rad18 strain (AID 175). The settings on record: S. cerevisiae mlh1 rad18 strain growth inhibition, stronger effect = higher value. In short, it runs like this: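 Test agents were incubated with a yeast strain of defined genotype (DNA damage repair defect). Inhibition of growth was derived by comparison with vehicle-exposed cultures.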

The mark [7] stands for this setting: at 5.0 µM (retest, dose inferred, filed as 0.5).
Setting [8] is: at 50.0 µM (retest, dose inferred, filed as 5.0).

For the compound `S=C(Nc1ccccc1)NC1CC2C=CC1CC2` (stereo not drawn), the growth inhibition in test [1] (setting [7]) was -9%; in test [1] (setting [8]), -4%; in test [1] (at 50.0 µM) it was -5%; in test [2] (setting [7]), -11%; in test [2] (setting [8]), -12%; in test [2] (at 50.0 µM), 7.2%. Besides, the growth inhibition in test [3] (setting [7]) is -4%; in test [3] (setting [8]), 2%; in test [3] (at 50.0 µM), 1.6%; in test [4] (setting [7]), -23%; in test [4] (setting [8]), -11%; in test [4] (at 50.0 µM) it was 31.6%. Moreover, the growth inhibition in test [5] (setting [7]) was -4%; in test [5] (setting [8]), 0%; in test [5] (at 50.0 µM), 19.6%; in test [6] (setting [7]), -4%; in test [6] (setting [8]), -13%; in test [6] (at 50.0 µM), 13.2%.

With `COc1ccccc1NC(c1ccccc1)c1ccc2cccnc2c1O` (stereo not drawn), the growth inhibition is 2% in test [1] (setting [7]); 50% in test [1] (setting [8]); 81.2% (active) in test [1] (at 50.0 µM); 3% in test [2] (setting [7]); 60% in test [2] (setting [8]); 49.2% in test [2] (at 50.0 µM). Further, the growth inhibition is 7% in test [3] (setting [7]); 45% in test [3] (setting [8]); 73.2% (active) in test [3] (at 50.0 µM); -7% in test [4] (setting [7]); -1% in test [4] (setting [8]); 15.2% in test [4] (at 50.0 µM). For the same compound, the growth inhibition is -5% in test [5] (setting [7]); 18% in test [5] (setting [8]); 2.9% in test [5] (at 50.0 µM); -23% in test [6] (setting [7]); 44% in test [6] (setting [8]); 75% (active) in test [6] (at 50.0 µM).

Take `CCCCc1c(O)c(N=NC(=O)C[n+]2ccccc2)c2ccccc2c1O`: the growth inhibition is -2% in test [1] (setting [7]); 10% in test [1] (setting [8]); 8.55% in test [1] (at 50.0 µM); -3% in test [2] (setting [7]); 32% in test [2] (setting [8]); 11.6% in test [2] (at 50.0 µM). Besides, the growth inhibition is 2% in test [3] (setting [7]); 27% in test [3] (setting [8]); 17.8% in test [3] (at 50.0 µM); 2% in test [4] (setting [7]); -3% in test [4] (setting [8]); 40.1% in test [4] (at 50.0 µM). Besides, the growth inhibition in test [5] (setting [7]) was -3%; in test [5] (setting [8]), -1%; in test [5] (at 50.0 µM), 13.5%; in test [6] (setting [7]), -2%; in test [6] (setting [8]) it was 21%; in test [6] (at 50.0 µM), 4.75%.

Take `CCCCCCCCCCCCCCCCCCSSCCCCCCCCCCCCCCCCCC`: the growth inhibition in test [1] (setting [7]) was 1%; in test [1] (setting [8]), -3%; in test [1] (at 50.0 µM), 36.1%; in test [2] (setting [7]), 1%; in test [2] (setting [8]), 4%; in test [2] (at 50.0 µM) it was 14.9%. Further, the growth inhibition is -3% in test [3] (setting [7]); -3% in test [3] (setting [8]); -0.8% in test [3] (at 50.0 µM); -4% in test [4] (setting [7]); 4% in test [4] (setting [8]); 80.9% (active) in test [4] (at 50.0 µM). Further, the growth inhibition in test [5] (setting [7]) was 2%; in test [5] (setting [8]), 1%; in test [5] (at 50.0 µM), 15.6%; in test [6] (setting [7]), -3%; in test [6] (setting [8]), -7%; in test [6] (at 50.0 µM) it was -16.1%.

For `Cc1cc(N)c2cc(OCCOc3ccc4nc(C)cc(N)c4c3)ccc2n1`, the growth inhibition was 68% in test [1] (setting [7]); 91% (active) in test [1] (setting [8]); 97.5% (active) in test [1] (at 50.0 µM); 69% in test [2] (setting [7]); 94% (active) in test [2] (setting [8]); 95.2% (active) in test [2] (at 50.0 µM). Also, the growth inhibition was 77% (active) in test [3] (setting [7]); 93% (active) in test [3] (setting [8]); 92.5% (active) in test [3] (at 50.0 µM); 71% (active) in test [4] (setting [7]); 92% (active) in test [4] (setting [8]); 84.7% (active) in test [4] (at 50.0 µM). Further, the growth inhibition is 79% (active) in test [5] (setting [7]); 95% (active) in test [5] (setting [8]); 93.7% (active) in test [5] (at 50.0 µM); 91% (active) in test [6] (setting [7]); 94% (active) in test [6] (setting [8]); 95.2% (active) in test [6] (at 50.0 µM).

On to `O=[N+]([O-])c1cc(Cc2cc([N+](=O)[O-])c3cccnc3c2O)c(O)c2ncccc12`, for which the growth inhibition in test [1] (setting [7]) was 96% (active); in test [1] (setting [8]), 98% (active); in test [1] (at 50.0 µM), 98.3% (active); in test [2] (setting [7]), 89% (active); in test [2] (setting [8]) it was 98% (active); in test [2] (at 50.0 µM), 97.2% (active). Further, the growth inhibition is 85% (active) in test [3] (setting [7]); 98% (active) in test [3] (setting [8]); 98.4% (active) in test [3] (at 50.0 µM); 65% in test [4] (setting [7]); 97% (active) in test [4] (setting [8]); 93.5% (active) in test [4] (at 50.0 µM). The growth inhibition in test [5] (setting [7]) was 73% (active); in test [5] (setting [8]), 98% (active); in test [5] (at 50.0 µM), 97.4% (active); in test [6] (setting [7]) it was 90% (active); in test [6] (setting [8]), 97% (active); in test [6] (at 50.0 µM) it was 97.8% (active).
